Among the data in a collection of fitness landscapes (doi:10.1126/science.1257360) are enrichment ratio values, retold here.

B1: PhoQ; a variant is named by its letters at X, in order, P23837 (parent)
chain: MKKLLRLFFPLSLRVRFLLATAAVVLVLSLAYGMVALIGYSVSFDKTTFRLLRGESNLFYTLAKWENNKLHVELPENIDKQSPTMTLIYDENGQLLWAQRDVPWLMKMIQPDWLKSNGFHEIEADVNDTSLLLSGDHSIQQQLQEVREDDDDAEMTHSVAVNVYPATSRMPKLTIVVVDTIPVELKSSYMVWSWFIYVLSANLLLVIPLLWVAAWWSLRPIEALAKEVRELEEHNRELLNPATTRELTSLVRNLNRLLKSERERYDKYRTTLTDLTHSLKTPLXXLQXXLRSLRSEKMSVSDAEPVMLEQISRISQQIGYYLHRASMRGGTLLSRELHPVAPLLDNLTSALNKVYQRKGVNISLDISPEISFVGEQNDFVEVMGNVLDNACKYCLEFVEISARQTDEHLYIVVEDDGPGIPLSKREVIFDRGQRVDTLRPGQGVGLAVAREITEQYEGKIVAGESMLGGARMEVIFGRQHSAPKDE

Whole data set: some 140,000 sequences, median “enrichment ratio after two sorts for PhoP signalling” near 0, cut for the highest 2% near 11. The full list was thinned out, with the highest values kept by preference.

This assay covers variants of B1. The assay can be described thus: enrichment ratio after two sorts for PhoP signalling (ratio (wild type AVST 3.29)); higher = more functional. The note with it: with PhoP (E. coli).
As to NRIH, the enrichment ratio is at most 0.25. The same measure for NATM: at most 0.25; for GCGM: 2.98. As for GCIM, the enrichment ratio is 24.5. In the case of GSIM it was 11.6. The same measure for GATM: 15.3; for KAIM: at most 0.25. The same measure for KATM: at most 0.25; for GAPM: at most 0.25.

Consider GAIM, for which the enrichment ratio stood at 15.4. In the case of GCCK, the enrichment ratio is at most 0.25.

As to GSTM, the enrichment ratio worked out at 6.87. The same measure for GSWM: at most 0.25; for TSES: 2.55.

SFWK: the enrichment ratio was at most 0.25. The same measure for AMIT: at most 0.25; for NCDK: at most 0.25; for DMRV: at most 0.25. The same measure for EDCW: at most 0.25. The same measure for MMNP: at most 0.25. DYLI: the enrichment ratio is at most 0.25. In the case of MAPM it was at most 0.25; in that of MATM, 22.6; in that of GTIM, 2.86. In the case of NIIM it was at most 0.25; in that of GIIM, 1.99; in that of GVIM, 19.3. The same measure for YHIM: at most 0.25; for NVIM: at most 0.25; for GGIM: 13.9. Regarding GVWM, the enrichment ratio is at most 0.25. Regarding GNIM, the enrichment ratio stood at 13.4. In the case of FMTM it was at most 0.25. In the case of VKAK it was at most 0.25.

For the variant HKPF, the enrichment ratio is at most 0.25. In the case of EDLF it was at most 0.25; in that of GLPS, at most 0.25.

Regarding PYPA, the enrichment ratio is at most 0.25. Take KRQM: the enrichment ratio is at most 0.25.

For HDQM, the enrichment ratio was at most 0.25.

For the variant YYGF, the enrichment ratio is at most 0.25. In the case of YSDV it was at most 0.25; in that of VFWT, at most 0.25; in that of GVSM, 0.841. Turning to MVTM, the enrichment ratio was 3.98. The same measure for MRSM: at most 0.25; for FQSM: at most 0.25. Consider MASM, for which the enrichment ratio was 16.9. The same measure for GQSM: 20.5; for MQSM: 8.88. The same measure for FVSM: at most 0.25; for MVHF: 0.626; for MESM: 19. In the case of GYSM it was at most 0.25; in that of MVSM, 12.3; in that of LDIM, at most 0.25. On to MSCN, for which the enrichment ratio stood at 1.97.

As to THNV, the enrichment ratio was at most 0.25. The same measure for ILTF: 0.323; for GVMY: at most 0.25. As for KDHR, the enrichment ratio is at most 0.25. With GSSM, the enrichment ratio was determined as 11.2. Consider NESF, for which the enrichment ratio is at most 0.25. In the case of NESM it was at most 0.25; in that of TESF, 11.5. On to GESF, for which the enrichment ratio came out at 0.55. For GSSF, the enrichment ratio was 0.449.

On to QESF, for which the enrichment ratio was at most 0.25. For GSQM, the enrichment ratio is at most 0.25. In the case of QESM, the enrichment ratio came to 5.67.

Turning to GEHF, the enrichment ratio was at most 0.25.

Take GESM: the enrichment ratio was found to be 17.3. In the case of TESM it was 30. In the case of TLHH it was at most 0.25; in that of FQMV, 0.463; in that of MHQA, at most 0.25. In the case of NHWK it was at most 0.25. For ITGV, the enrichment ratio is at most 0.25. As to NASM, the enrichment ratio is at most 0.25. In the case of TASM it was 13.4; in that of KASM, at most 0.25.

Consider AEWF, for which the enrichment ratio was at most 0.25. As to WRRW, the enrichment ratio was at most 0.25. The same measure for AKND: at most 0.25; for SHND: at most 0.25. On to THND, for which the enrichment ratio worked out at 29.6. In the case of MKND it was at most 0.25; in that of NHND, at most 0.25; in that of TKND, 12.6. In the case of DRLD it was at most 0.25. The same measure for HSGG: at most 0.25; for FKNI: at most 0.25; for NEDI: at most 0.25. For NKAR, the enrichment ratio was at most 0.25.

Take FVHD: the enrichment ratio is at most 0.25.

As to WDYC, the enrichment ratio is at most 0.25. In the case of AMCL it was 15.7; in that of AMCE, 67.3. The same measure for AMCI: 14.1; for AMPE: at most 0.25. Regarding AMCK, the enrichment ratio is at most 0.25. Turning to AMIE, the enrichment ratio is at most 0.25.

Turning to AITE, the enrichment ratio was at most 0.25.

Regarding AMNL, the enrichment ratio amounted to 3.05. The same measure for NMCL: at most 0.25; for AMCS: 5.27; for AKTE: at most 0.25.

As to AMTE, the enrichment ratio was 15.1. Regarding PGVP, the enrichment ratio is at most 0.25.

Regarding HSSS, the enrichment ratio is at most 0.25. With DNCF, the enrichment ratio is at most 0.25. Consider HRPL, for which the enrichment ratio is at most 0.25.

Take NSCR: the enrichment ratio is at most 0.25. Turning to ILKS, the enrichment ratio was at most 0.25. As to APIM, the enrichment ratio is at most 0.25. The same measure for QGSM: 9.07; for AMPI: 0.985; for AMPA: at most 0.25. For AMCA, the enrichment ratio stood at 19.4. Turning to MMHC, the enrichment ratio was at most 0.25. With GDLT, the enrichment ratio was at most 0.25.

GDIT: the enrichment ratio came out at 14. In the case of GNIQ it was 9.19; in that of NQIQ, at most 0.25; in that of GQIQ, 14.9. The same measure for GDIQ: 17.5; for GDHQ: at most 0.25; for GDHP: 1.16. The same measure for GDNT: at most 0.25; for VNKQ: at most 0.25. As to GRCH, the enrichment ratio is at most 0.25.

Take YDLC: the enrichment ratio is at most 0.25. In the case of IFMM it was at most 0.25; in that of SGLM, 17.9; in that of SGFM, 5.94.

For the variant HFLM, the enrichment ratio is at most 0.25. As to SGFA, the enrichment ratio is at most 0.25.

Regarding GGLM, the enrichment ratio was 2.85. The same measure for CFLM: at most 0.25.

In the case of TGLM, the enrichment ratio was 26.9. The same measure for NGLM: 13.2; for HGLM: 16.4.

For HRLM, the enrichment ratio was at most 0.25. In the case of RGLM it was at most 0.25; in that of AGLM, 6.12. In the case of RWIP, the enrichment ratio was at most 0.25.

Turning to VHKL, the enrichment ratio was at most 0.25.

For MHLQ, the enrichment ratio is at most 0.25. In the case of DMYA it was at most 0.25; in that of SEHG, at most 0.25. Take VTGQ: the enrichment ratio is at most 0.25. On to YERP, for which the enrichment ratio is at most 0.25.

Consider RWVH, for which the enrichment ratio was at most 0.25. The same measure for EIKR: at most 0.25; for WPFI: at most 0.25; for MTAY: 4.94. In the case of IGLM it was 14; in that of IGLA, at most 0.25; in that of IGFA, at most 0.25. For QFWE, the enrichment ratio is at most 0.25. In the case of TGII it was at most 0.25; in that of AGII, 33.2. For the variant ANSE, the enrichment ratio was found to be 11.5. Turning to AGID, the enrichment ratio was at most 0.25. ANCE: the enrichment ratio was determined as 56.

Consider ANHE, for which the enrichment ratio was at most 0.25. In the case of ANPI it was at most 0.25; in that of ANCA, 44.6; in that of ADSE, at most 0.25. Take ANHV: the enrichment ratio is at most 0.25. With AKSE, the enrichment ratio is at most 0.25. In the case of ANIE it was at most 0.25; in that of LPYL, at most 0.25; in that of MLTL, 8.8.

With YPKQ, the enrichment ratio is at most 0.25. The same measure for RNCE: at most 0.25. In the case of IICI it was at most 0.25; in that of MPFW, at most 0.25. For LFPW, the enrichment ratio is at most 0.25. In the case of RNAC, the enrichment ratio was at most 0.25.

Take NMMW: the enrichment ratio was at most 0.25. In the case of QIFK it was at most 0.25; in that of QINA, at most 0.25. As for QQLA, the enrichment ratio was at most 0.25. In the case of PAGS it was at most 0.25; in that of ADMV, 35.3; in that of ADLH, 5.09. The same measure for AIMV: 5.05; for LNLC: at most 0.25. The same measure for AHLC: at most 0.25; for ANFA: at most 0.25; for GNLH: 1.09. For the variant FDMV, the enrichment ratio was at most 0.25.

For the variant ANLH, the enrichment ratio came to 13. The same measure for ANCI: 19.9; for ANLC: 22.4.

With ANHF, the enrichment ratio is at most 0.25.
